Compound activity: PubChem BioAssay, National Center for Advancing Translational Sciences (NCATS)
TDP1 inh – inhibitors of human tyrosyl-DNA phosphodiesterase TDP1; Potency, µM (series often up to 130 µM), without a hit: top-dose activity change, negative = inhibition, hits mostly inhibitors; Q9NUW8; AID 485290; recombinant TDP1, AlphaScreen DNA substrate cleavage; 350,000 compounds, 0.28% hits; note: potency is the fitted concentration of half-maximal effect; % is set by controls: 0 for no effect and ±100 for the full control effect; nearly all actives have a fitted effect of over 40% in size
Target sequence (Q9NUW8 whole entry, looked up): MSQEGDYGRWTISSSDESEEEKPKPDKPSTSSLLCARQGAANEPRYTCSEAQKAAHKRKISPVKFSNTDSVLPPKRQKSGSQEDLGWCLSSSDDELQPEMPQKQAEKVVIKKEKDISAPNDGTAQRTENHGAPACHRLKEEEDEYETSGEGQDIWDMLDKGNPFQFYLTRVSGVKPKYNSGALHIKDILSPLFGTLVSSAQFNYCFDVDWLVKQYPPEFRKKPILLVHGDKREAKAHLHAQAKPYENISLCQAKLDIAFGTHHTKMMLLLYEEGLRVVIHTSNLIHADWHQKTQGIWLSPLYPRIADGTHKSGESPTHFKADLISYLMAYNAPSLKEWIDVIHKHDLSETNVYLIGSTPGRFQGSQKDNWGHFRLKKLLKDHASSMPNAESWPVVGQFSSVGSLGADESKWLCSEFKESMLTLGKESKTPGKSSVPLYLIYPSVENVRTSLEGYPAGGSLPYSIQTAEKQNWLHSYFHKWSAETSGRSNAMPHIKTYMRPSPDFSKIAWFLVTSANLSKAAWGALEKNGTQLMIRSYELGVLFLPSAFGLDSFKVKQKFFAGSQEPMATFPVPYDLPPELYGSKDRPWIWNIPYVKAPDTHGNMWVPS
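Signal: AlphaScreen proximity between streptavidin donor and anti-FITC acceptor beads on intact substrate. Reaction: Tdp1 1 nM, substrate 15 nM final, 5 min RT after 15 min compound preincubation.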
DT40 TDP1 CPT – DT40-hTDP1 cell growth loss with CPT. AID 686979. chicken DT40 Tdp1-/-;hTDP1 cells + 20 nM CPT, ATP luminescence, 48 h. 420,000 compounds, 12% hits. Potency, µM (doses to about 46.2 µM), inactives show at the highest dose activity change, negative = growth inhibition, hits mostly inhibitors; note: potency is the fitted concentration of half-maximal effect; % is set by controls: 0 for no effect and ±100 for the full control effect; nearly all actives have a fitted effect of over 55% in size
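Chicken DT40 Tdp1-/- cells stably complemented with human TDP1 were seeded at 400 cells/well in medium containing 20 nM camptothecin, exposed to pin-transferred compounds, and grown at 37 °C for at least 48 hr. Viability was read as ATP luminescence.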
TGFb inhibitor – inhibitors of TGF-b signaling; Potency, µM (doses to about 46.1 µM), without a hit: top-dose activity, negative = inhibition, usual class: inhibitors; HepG2 CAGA-GFP TGF-b/SMAD3 reporter, GFP fluorescence, 18 h; TGF-beta stimulated, 500 pg/mL final; AID 588855; 410,000 compounds, 1.2% hits; note: potency is the fitted concentration of half-maximal effect; % is set by controls: 0 for no effect and ±100 for the full control effect; nearly all actives have a fitted effect of over 65% in size
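Inhibition of TGF-beta-driven CAGA-GFP reporter expression in HEPG2 cells is measured by cellular GFP fluorescence after 18 h stimulation with 500 pg/mL recombinant TGF-beta in 1% FBS medium at 37 degrees C.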
HepG2 viability – counter-screen for TGF-b inhibitors: cytotoxicity in HepG2 cells; 410,000 compounds, 0.76% hits; HepG2 CAGA-GFP viability, ATP luminescence, 18 h; Potency, µM (top dose mostly 46.1 µM), inactives show at the top dose activity change, negative = cytotoxicity, usual class: cytotoxic; note: potency is the fitted concentration of half-maximal effect
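CellTiter-Glo luminescence gave cytotoxicity after 18 hours at 37 degrees C. The cells were HepG2 CAGA-GFP in 1% FBS DMEM, stimulated with 500 pg/mL TGF-beta after compound addition. %Activity was normalised to no-cell wells (complete cell-killing) and DMSO (no toxicity), and curves were fitted and classified.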
IL-1B inflam inh – inflammasome signaling inhibition, IL-1 beta readout | THP-1 LPS/ATP IL-1B secretion, AlphaLISA, 16 h; stronger effect = lower value | activity change, % at 57.5 µM | 360,000 compounds, 4.7% hits; in the data active = activity change below about -50%; inconclusive = mostly about -30% to -49%; note: % is set by controls: 0 for no effect and ±100 for the full control effect
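Secreted IL-1B measured by AlphaLISA bead assay after 16 h compound exposure of THP-1 cells; compounds (final up to 57.5 uM) added 1 h before LPS (250 ng/mL) and ATP (1.25 mM) stimulation; lower signal means less secretion.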
TDP1 cell noCPT – qHTS for Inhibitors of human tyrosyl-DNA phosphodiesterase 1 (TDP1): qHTS in cells in absence of CPT. 420,000 compounds, 15% hits. Potency, µM (doses to about 46.2 µM), without a hit: at the highest dose activity change, negative = growth inhibition, hits mostly inhibitors. AID 686978, 2013. DT40 Tdp1-/- hTDP1 cells, no CPT, ATP luminescence, 48 h; note: potency is the fitted concentration of half-maximal effect; % is set by controls: 0 for no effect and ±100 for the full control effect; nearly all actives have a fitted effect of over 55% in size
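A cellular qHTS used chicken DT40 cells lacking endogenous Tdp1 but carrying stably transfected human TDP1. Compounds were applied without camptothecin, and cell growth kinetics were judged by ATP-dependent luminescence after ≥48 hr.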
Numbers without * were called inactive; u = inconclusive; x = not tested or not shown; ! = not active in a repeat; [ ] = remark or other dose. Only some compounds are listed: those with a hit (about 18% of all), similar ones and a draw of the others. Unless noted, calls come from the whole dose curve; as a rule, active = well fitted curve in the direction sought with a large enough effect; inconclusive = small, poorly fitted or top-dose-only effect, or another doubt; inactive = no such curve, though single readings can be large; an effect the other way counts as inactive or inconclusive.

SMILES	TDP1 inh	DT40 TDP1 CPT	TGFb inhibitor	HepG2 viability	IL-1B inflam inh	TDP1 cell noCPT
CN(CCCNC(=O)c1cc2c(Cl)nc3ccccc3c2s1)Cc1ccccc1	8%	15µM*	u	16µM*!	-82*	21µM*
O=C(N/N=C/c1ccccn1)c1sc2ccccc2c1Cl	9%	16µM*	u	-28%	202	13µM*
O=C(c1ccco1)N1CCC2(CCCN(c3ccncc3)C2)CC1	x	-10%	x	x	x	-28%
Cc1ccc2nc(COc3cccc(NC(=O)COc4ccc(F)cc4)c3)cc(=O)n2c1	3%	-16%	-2%	-9%	x	-22%
COCCCNC(=O)Cc1c(C)c2c(cc(C)c3c(C)c(C)oc32)oc1=O	x	u	0%	-1%	30	13µM*
COc1cccc(-c2cc(C(F)(F)F)n3ncc(C(=O)N4CCc5ccccc5C4)c3n2)c1	3%	16µM*	3%	-21%	-9	18µM*
Cc1cc(Cl)ccc1NS(=O)(=O)c1c(C(=O)N2CCCCCC2)c(C)n(C)c1C	5%	u	u	-20%	x	21µM*
CCCCSc1nnc([C@H](C)NC(=O)OC(C)(C)C)o1	-2%	-11%	1%	-14%	5	-6%
COc1ccccc1CNC(=O)CCc1c(C)nn(-c2ccc(N3CCCC3)nn2)c1C	7%	u	u	-1%	x	u
O=C(NNc1nc(-c2ccc(F)cc2)cs1)c1ccccc1	9%	2.6µM*	-18%	2%	-6	4.1µM*
Cc1ccc(S(=O)(=O)N2CCCc3cc(NS(=O)(=O)c4cccc(Cl)c4)ccc32)cc1	4%	21µM*	10µM*	-16%	x	21µM*
CCOc1ccc(NS(=O)(=O)c2ccc(C(=O)N3CCC3)cc2)cc1	x	-7%	-6%	-11%	0	-21%
CCC(C)NC(=O)c1ccc2c(c1)N=C(C)c1cc(C)ccc1S2 (stereo not drawn)	-5%	3.3µM*	7.1µM*	-22%	x	5.2µM*
CCN(CC)CCCNC(=O)c1cn(CC)c2cc(N3CCN(C(=O)c4ccco4)CC3)c(F)cc2c1=O	6%	-18%	7%	10%	-5	0%
CCCNS(=O)(=O)c1ccc2c(c1)n(C)c(=O)n2C	4%	-11%	3%	7%	5	-22%
CCOC(=O)C1=C(C)n2c(s/c(=C3\C(=O)Nc4ccccc43)c2=O)=NC1c1ccc(OC)cc1 (stereo not drawn)	3%	u	-14%	-30%	30	21µM*
COc1ccc(-c2nc3c(c(SCC(=O)N4CCOCC4)n2)Cc2c(CO)cnc(C)c2O3)cc1	8%	15µM*	-12%	-9%	u	10µM*
Cc1ccnc2nc(C(=O)OCC(=O)NC3CCCC(C)C3C)nn12 (stereo not drawn)	0%	-20%	-11%	1%	-8	1.5µM*
CCC1NC(=O)c2ccccc2N1c1cccc(Cl)c1 (stereo not drawn)	x	u	-13%	-169%	34	16µM*
COc1ccc(-c2cc(C)no2)cc1S(=O)(=O)N1CCCN(Cc2ccccc2Cl)C1	5%	u	-18%	-4%	-3	u
Cc1ccc(F)cc1CNC(=O)c1sc2ncnc(NCC3CCCO3)c2c1C (stereo not drawn)	x	3%	x	x	x	-26%
N#C/C(=C\c1ccc[nH]1)C(=O)NC1CC1	1%	2%	21%	6%	-5	-9%
CCCS(=O)(=O)NC(=O)C1(C)CCCN(C(=O)c2ccc(SC(F)(F)F)cc2)C1 (stereo not drawn)	x	3%	16%	-3%	55	2%
Cc1ccccc1CN(C)C[C@H]1OCc2cnnn2CCCC(=O)N([C@@H](C)CO)C[C@@H]1C	x	-1%	0%	-2%	29	-5%
COc1ccc(/C(C#N)=C/c2c(-c3ccc(Cl)cc3)nc3c(C)cccn23)cc1	-3%	u	0%	4%	30	18µM*
SMILES	TDP1 inh	DT40 TDP1 CPT	TGFb inhibitor	HepG2 viability	IL-1B inflam inh	TDP1 cell noCPT
Cc1sc2nc(SCC(=O)C(C)(C)C)n(Cc3ccco3)c(=O)c2c1C	-1%	13µM*	2%	-2%	20	13µM*
N#C/C(=C/c1ccc(Sc2nc3ccccc3[nH]2)o1)c1cccc(Br)c1	10%	u	23%	0%	u	u
CC(=O)CCC1CC(c2ccc(Cl)cc2)=NO1 (stereo not drawn)	-3%	1%	6%	-5%	16	-13%
CN(Cc1ccccc1)S(=O)(=O)c1nnc(NC(=O)c2ccccc2Cl)s1	4%	-29%	-27%	-40%	x	u
COc1cccc(N2CCN(S(=O)(=O)c3ccc4[nH]c5c(c4c3)CCCC5)CC2)c1	9%	u	u	-15%	x	u
Cc1ccc(C)c(N2CCN(c3ccncc3N)CC2)c1	7%	18µM*	4%	4%	-3	13µM*
CCOc1ccc(NC2=C(Cl)C(=O)N(C3CCCCC3)C2=O)cc1	6%	1%	10%	-6%	-10	-9%
O=c1[nH]nc(-c2ccc(NCCO)c([N+](=O)[O-])c2)c2ccccc12	x	-17%	10%	-3%	-2	u
Cc1noc(C)c1NC(=O)N(C)C[C@@H]1OCc2cnnn2CCCC(=O)N([C@H](C)CO)C[C@@H]1C	x	1%	10%	-4%	-18	-1%
O=C(COc1ccc(Cl)cc1)Nc1ccc(N2CCN(C(=O)c3ccco3)CC2)cc1	6%	10µM*	-27%	-16%	u	13µM*
Cc1ccnc2c(Cl)ccc(Cl)c12	x	u	-15%	-20%	x	u
COc1ccc(-c2cn3nc(N4CCCC(C(=O)NCc5ccccc5OC)C4)sc3n2)cc1 (stereo not drawn)	2%	18µM*	u	2%	x	u
CC(=O)Nc1ccc(C(=O)OCC(=O)NCc2ccccc2)cc1	-8%	u	8%	13%	33	21µM*
c1ccc(-n2ncc3c(NCC4CCCO4)ncnc32)cc1 (stereo not drawn)	3%	u	8%	-20%	-14	u
O=C(O)c1cc2ccccc2c(N=Nc2cccnc2)c1O	8%[0.0935 µM]	u	2%	17%	-9	-23%
Cc1cc(NS(=O)(=O)c2ccc(NC(=O)c3cc(-c4cccnc4)nc4ccc(Cl)cc34)cc2)no1	2%	15%	-4%	-16%	39	8%
COCOCCn1cc(CN2CCS(=O)(=O)N(Cc3ccc(-c4ccc(Cl)cc4)cc3)C(C)C2=O)nn1 (stereo not drawn)	x	23µM*	u	-48%	-15	21µM*
CC(=O)NCC1(c2ccccc2)CCN(CCCC(=O)c2ccc(F)cc2)CC1	x	8%	1%	-7%	-5	-2%
